About 440 (0.49%) of roughly 89,000 compounds were called active.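 The calls were made as follows: active = inhibition above the mean inhibition across all screened compounds plus 3 SD (cut at about 11% in these data); inactive = the rest.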 Shown is part of a subset that was picked to be rich in actives.
Target: RNA-editing ligase 1, mitochondrial (Trypanosoma brucei brucei) (UniProt P86926)
Test: T. brucei editing ligase REL1 blockade – biochemical, FRET fluorescence, primary screen (AID 1117264);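 also: 0% = plate median of test wells and 100% = NSC42067 control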
Details: TbREL1 RNA ligation, at 9.66 µM, stronger effect = higher value

RNA-editing ligase 1, mitochondrial (Trypanosoma brucei brucei), sequence (P86926 whole entry, looked up): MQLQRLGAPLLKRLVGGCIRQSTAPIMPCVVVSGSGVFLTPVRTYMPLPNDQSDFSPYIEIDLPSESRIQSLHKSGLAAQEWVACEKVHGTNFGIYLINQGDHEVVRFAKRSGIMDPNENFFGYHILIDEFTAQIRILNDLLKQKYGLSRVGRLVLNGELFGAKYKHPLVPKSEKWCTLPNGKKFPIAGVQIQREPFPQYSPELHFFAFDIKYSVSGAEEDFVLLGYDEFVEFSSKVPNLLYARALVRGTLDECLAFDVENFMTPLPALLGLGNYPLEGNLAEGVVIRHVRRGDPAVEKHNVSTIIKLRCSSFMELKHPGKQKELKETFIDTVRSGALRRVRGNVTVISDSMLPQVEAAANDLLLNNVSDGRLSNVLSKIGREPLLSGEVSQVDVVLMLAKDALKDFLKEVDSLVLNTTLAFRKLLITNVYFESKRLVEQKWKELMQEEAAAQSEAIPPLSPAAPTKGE

Compound | inhibition
CC(C)NC(=O)C1(C)CCCCN1Cc1cccc(C(F)(F)F)c1 (stereo unspecified) | -3.05% (inactive)
COc1ccc(-c2cc(-c3nnc(SCC(=O)Nc4cccc5ccccc45)n3N)[nH]n2)cc1 | -2.51% (inactive)
Cc1ccc(C(=O)Cc2nnc(C)s2)cc1 | -0.4% (inactive)
COc1cc(-c2nnc(NC(=O)C3=COCCO3)o2)cc(OC)c1OC | 1.27% (inactive)
CCCCN(C1CCS(=O)(=O)C1)S(=O)(=O)c1ccc(C(C)C)cc1 (stereo unspecified) | 0.44% (inactive)
O=C(Nc1ccc(N2CCN(C(=O)c3ccccc3)CC2)c(Cl)c1)c1ncn[nH]1 | -4.97% (inactive)
O=C(NCc1ccccc1)C1CCN(C(=O)Cc2ccccc2)CC1 | 0.8% (inactive)
CCOC(=O)c1ccc(NC(=S)N2CCCC2)cc1 | -1.43% (inactive)
O=c1[nH]c(=O)c2nc3ccccc3nc2[nH]1 | -0.15% (inactive)
O=C(CN1CCN(c2ccccn2)CC1)NCc1cccs1 | -2.97% (inactive)
CCc1ccc(CN2C(=O)c3ccccc3C2C(=O)NCC2CCCO2)cc1 (stereo unspecified) | -0.89% (inactive)
CC(=O)N(CN1C(=O)C2C3C=CC(C3)C2C1=O)c1cccc(Cl)c1 (stereo unspecified) | -2.46% (inactive)
Cc1nc2ccc(C(=O)N3CCN(C(=O)C(C)(C)C)CC3)cc2n1C1CCCC1 | -0.3% (inactive)
CC(C)Cc1nnc(NC(=O)CN2C(=O)NC3(CCCCC3)C2=O)s1 | 4.69% (inactive)
O=C(NNC1CC(=O)N(c2cccc(Cl)c2)C1=O)c1cccnc1 (stereo unspecified) | 0.41% (inactive)
O=C(Nc1nc(-c2ccco2)c(-c2ccco2)s1)c1ccco1 | 51.5% (active)
CN(CC(=O)Nc1ccccc1[N+](=O)[O-])Cc1ccc(Br)cc1 | 1.93% (inactive)
COc1ccc(S(=O)(=O)N2CCOCC2)cc1NC(=O)CC1CC2CCC1C2 (stereo unspecified) | -2.41% (inactive)
CC1CCCCC12NC(=O)N(CC(=O)N1CCN(c3ccccc3)CC1)C2=O (stereo unspecified) | -1.93% (inactive)
C[C@H](NC(=O)c1ccccc1Cl)C(=O)OCC(=O)N1CCN(c2ccccc2)CC1 | -4.27% (inactive)
O=C(NCc1ccccc1)[C@@H]1CSC2c3ccccc3C(=O)N21 (stereo partly specified) | 18.5% (active)
Cc1ccc(CN(Cc2cccnc2)C(=S)Nc2cccc(Cl)c2C)cc1 | -3.35% (inactive)
Nc1nc(Nc2ccccc2)nc(NCCO)c1[N+](=O)[O-] | 7.49% (inactive)
CC(=O)Nc1ccc(-c2csc(NC=C3C(=O)OC(C)(C)OC3=O)n2)cc1 | 0.47% (inactive)
Cc1ccc(Cn2c(C)c(C(=O)NCc3ccccc3C(F)(F)F)sc2=O)cc1 | 0.6% (inactive)
O=C(C1CCCN1S(=O)(=O)c1ccccc1)N1CCc2ccccc2C1 (stereo unspecified) | 3.88% (inactive)

Compound | inhibition
CCNC(=O)N1CCCC(C(=O)c2ccc(-c3ccccc3)cc2)C1 (stereo unspecified) | -3.04% (inactive)
C=CCNC(=S)NNC(=O)c1cc(Cl)ccc1OC | -1.18% (inactive)
Cc1nc(Cl)c(C#N)c2c1CCCC2 | 8.75% (inactive)
CC(C)C[C@H]1CN=C(Nc2ccccc2)N1CC1CCCCC1 | 4.52% (inactive)
COc1cc(NS(=O)(=O)c2ccc(NC(C)=O)cc2)cc(OC)c1 | 0.52% (inactive)
Cc1ccc(-n2c(SCC(=O)Nc3cccc4ccccc34)nnc2-c2ccccn2)cc1 | 2.33% (inactive)
O=C(Oc1cccc(NC2=NS(=O)(=O)c3ccccc32)c1)c1ccncc1 | 0.38% (inactive)
COc1ccc(NC(=O)CCN2C(=O)/C(=C/c3ccc4c(c3)OCO4)SC2=S)cc1 | -1.87% (inactive)
COc1ccc(N(Cc2ccc(N(C)C)cc2)C(=O)c2ccc(S(C)(=O)=O)cc2)cc1 | -9.41% (inactive)
Cc1cccc(NC(=S)NC23CN4CN(CN(C4)C2)C3)c1 | -3.73% (inactive)
Cc1nnsc1C(=O)Nc1cccc(Cl)c1C | 11.4% (active)
Cc1ccc(NC(=O)CN(C)C(=O)COC(=O)C(C)(C)Oc2ccc(Cl)cc2)cc1 | 1.09% (inactive)
O=C(COC(=O)/C=C/c1ccc2c(c1)OCO2)NC1CCS(=O)(=O)C1 (stereo unspecified) | -1.84% (inactive)
Cc1ccc(NC(=O)Cn2cccc2C2=NC(c3ccccc3)CO2)c(C)c1 (stereo unspecified) | -0.96% (inactive)
COc1ccc(N2CCC(CNC(=S)Nc3c(C)cccc3C)C2)cc1 (stereo unspecified) | -3.26% (inactive)
CC1CCN(S(=O)(=O)c2ccc3[nH]c(=O)ccc3c2)CC1 | 2.13% (inactive)
O=C(c1ccc(CN2CCOCC2)cc1)N1CCN(c2ccccc2F)CC1 | -3.62% (inactive)
O=C(NC1CCCCC1)C1CCCN(S(=O)(=O)c2ccc(Br)s2)C1 (stereo unspecified) | 1.07% (inactive)
CCOc1ccc(NC(=O)CCCCCN2C(=O)[C@@H]3Cc4ccccc4CN3C2=O)cc1 | -0.69% (inactive)
O=C1NC[C@H](Cc2ccc(O)cc2)N(C[C@H]2CCCN2C[C@H](Cc2ccccc2)N2C[C@H](Cc3ccccc3)N(CCc3ccccc3)C(=O)C2=O)C1=O | -1.45% (inactive)
CCOC(=O)[C@H]1[C@H]2COc3ccc(Cl)cc3[C@@H]2N2C(=O)c3cc(C)ccc3NC(=O)[C@@]12C | -1.49% (inactive)
COc1cccc(CNC(=O)C2CCCN(c3ncnc4c3nc3n4CCCCC3)C2)c1 (stereo unspecified) | 0.12% (inactive)
CCOc1cc2[nH]c(=O)n(Cc3ccc(C(=O)NCCCN4CCCC4=O)cc3)c(=O)c2cc1OCC | -3.44% (inactive)
CC(C)(C)OC(=O)c1c(N)n(CCCN2CCCC2=O)c2nc3ccccc3nc12 | -0.01% (inactive)
COC(=O)[C@@]12CCCCC=C1N(CCc1ccc(Cl)cc1)C(=O)[C@H]2CC(=O)NCc1ccc(OC)c(OC)c1 | -3.3% (inactive)
CCn1c(=S)sc2c(=O)n(CC(=O)Nc3ccc(OC)cc3)c(C)nc21 | -1.47% (inactive)

Compound | inhibition
Cc1cc(NS(=O)(=O)c2ccc(NC(=O)CSc3nnc(SCc4ccc(F)cc4)s3)cc2)nc(C)n1 | 1.56% (inactive)
Cc1cc(NC(=O)C(C)N2C(=O)c3ccccc3S2(=O)=O)no1 (stereo unspecified) | 3.27% (inactive)
Cc1cc(C)nc(NC(=S)N2CCN(c3ccc(C(F)(F)F)cn3)CC2)c1 | -3.25% (inactive)
CN1CCC(=NNC(=O)c2ccc(N(Cc3ccc(Cl)cc3)S(C)(=O)=O)cc2)CC1 | 0.47% (inactive)
COc1ccccc1/C=C/C(=O)OCC(=O)NC1CCCCCC1 | 1.81% (inactive)
CCNc1nc(Oc2ccc(C(=O)OC)cc2)nc(N2CCOCC2)n1 | 3.37% (inactive)
COc1ccc(N2CCN(CCNS(=O)(=O)c3ccc([N+](=O)[O-])cc3)CC2)cc1 | -4.76% (inactive)
NC(=O)COC(=O)c1ccc2c(c1)C(=O)N(Cc1ccco1)C2=O | -0.09% (inactive)
COC(=O)C1=C(C)N(Cc2cccc(C(F)(F)F)c2)C(=NCc2ccccc2)NC1c1ccc(Cl)cc1 (stereo unspecified) | 10.5% (inactive)
O=C(NCc1ccccc1)C1c2ccccc2OCC(=O)N1C1CC1 (stereo unspecified) | 4.12% (inactive)
COc1ccccc1NC(=S)N1CCC(NC(=O)C23CC4CC(CC(C4)C2)C3)CC1 | -2.86% (inactive)
Cc1ccc2c(CN3CCN(S(=O)(=O)c4ccccc4C(F)(F)F)CC3)cc(=O)oc2c1 | 6.44% (inactive)
COC(=O)C1=C(C)N(Cc2cccc(C(F)(F)F)c2)C(=NCc2ccccc2)NC1c1ccccc1C(F)(F)F (stereo unspecified) | 18.8% (active)
O=C1CCC/C=C\C[C@@H](CC(=O)N(CCO)Cc2ccccc2)C(=O)NCCO1 | 3.07% (inactive)
CC(C)Cn1c(N)c(C(=O)NCc2cccs2)c2nc3ccccc3nc21 | 44% (active)
Cn1c(=O)c2c(nc(NCc3ccccc3)n2CC(N)=O)n(C)c1=O | -2.6% (inactive)
COc1cccc(CNC(=O)CNS(=O)(=O)c2ccc3nc(C)sc3c2)c1OC | -4.98% (inactive)
CC(=O)O[C@@]1(C(C)=O)CCC2[C@H]3C=C(C)C4=CC(=O)CC[C@@]4(C)C3CC[C@]21C (stereo partly specified) | 2.86% (inactive)
Nc1c(Cl)cc(-c2csc(N3CCCC3c3nc4cc(Cl)c(Cl)cc4n3CCOCCO)n2)cc1Cl (stereo unspecified) | -4.69% (inactive)
Cc1cc(NC(=O)CN2C(=O)NC(C)(CCc3ccccc3)C2=O)no1 (stereo unspecified) | 0.2% (inactive)
Cc1ccc2c(c1)nnc1nnc(SCC(=O)O)n12 | 1.61% (inactive)
S=C(NCc1ccco1)NCc1ccccc1Cl | -2.97% (inactive)
COC(=O)c1ccc2c(c1)S(=O)(=O)NC2C (stereo unspecified) | -0.32% (inactive)
O=C(CSc1nc2sc3c(c2c(=O)n1-c1ccccc1)CCCC3)NN=Cc1ccc(OCc2ccccc2)cc1 | 0.03% (inactive)
